Test results taken from PubChem BioAssay AID720550 (National Center for Advancing Translational Sciences (NCATS), 2013).
Records with an inconclusive call do not appear. A call without a number means that no potency is given here. Activity calls are given as the source filed them. The call rests on the fitted dose curve; in most records, active means well fitted curve in the direction sought with a large enough effect; inconclusive means small, poorly fitted or top-dose-only effect, or another doubt; inactive means no such curve, though single readings can be large or run the other way.

Assay: qHTS for Inhibitors of Bloom's syndrome helicase (BLM): Thiazole Orange DNA Binding Counterscreen for SAR.
Conditions: fluorescence; Potency: Thiazole orange DNA displacement; series mostly up to 57.1 µM
In short: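 Compounds pintool-added to 50 nM unlabeled DNA with 100 nM thiazole orange; fluorescence (ex 480/em 530 nm) read after 15 min at room temperature. Dye displacement flags nonspecific DNA binders; inactivity is the desired outcome.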

CCCCCCNC(=O)Nc1nnc(-c2ccncc2)s1
Potency: inactive

O=C(Nc1ccc2ccccc2c1)Nc1nnc(-c2ccc(O)cc2)s1
Potency: inactive

Cc1cc(NC(=O)Nc2nnc(C3CCCCC3)s2)ccc1Br
Potency: inactive

N#Cc1cc(NC(=O)Nc2nnc(-c3ccncc3)s2)ccc1F
Potency: inactive

CN(C(=O)Nc1ccc2ccccc2c1)c1nnc(-c2ccncc2)s1
Potency: inactive

O=C(NCc1ccc(Cl)c(Cl)c1)Nc1nnc(-c2ccncc2)s1
Potency: inactive

N#Cc1cccc(NC(=O)Nc2nnc(-c3ccncc3)s2)c1
Potency: inactive

O=C(Nc1ccc(Cl)c(Cl)c1)Nc1cccc(-c2ccncc2)n1
Potency: inactive

O=C(Nc1nnc(-c2ccncc2)s1)NC12CC3CC(CC(C3)C1)C2
Potency: inactive

Cc1cc(NC(=O)Nc2nnc(C3CCCCC3)s2)ccc1Cl
Potency: inactive

O=C(Nc1cc(C(F)(F)F)cc(C(F)(F)F)c1)Nc1nnc(-c2ccncc2)s1
Potency: inactive

Cc1cc(NC(=O)Nc2cccc(-c3ccncc3)n2)ccc1F
Potency: inactive

O=C(Cc1nnc(-c2ccncc2)s1)Nc1ccc(F)c(C(F)(F)F)c1
Potency: inactive

O=C(Nc1ccc2ccccc2c1)Nc1nnc(-c2ccccc2Cl)s1
Potency: inactive

CC(=O)c1ccc(NC(=O)Nc2nnc(-c3ccncc3)s2)cc1
Potency: inactive

O=C(Nc1ccc(Cl)c(Cl)c1)Nc1nnc(-c2ccc(F)cc2)s1
Potency: inactive

Cc1cc(NC(=O)Nc2nnc(-c3cccnc3)s2)ccc1Cl
Potency: inactive

O=C(Nc1ccc2ccccc2c1)Nc1nnc(-c2ccccn2)s1
Potency: inactive

Cc1cc(NC(=O)Nc2nnc(-c3ccncc3)s2)ccc1F
Potency: inactive

O=C(Nc1ccc(F)c(C(F)(F)F)c1)Nc1nnc(-c2ccncc2)o1
Potency: inactive

CC(C)(C)NC(=O)Nc1nnc(-c2ccncc2)s1
Potency: inactive

O=C(Nc1ccc(Cl)c(C(F)(F)F)c1)Nc1nnc(-c2cccnc2)s1
Potency: inactive

CN1CCN(c2nnc(NC(=O)Nc3ccc(Cl)c(Cl)c3)s2)CC1
Potency: inactive

O=C(Nc1ccc(Cl)c(Cl)c1)Nc1nnc(C2CCCCC2)s1
Potency: inactive

O=C(Nc1ccc2ccccc2c1)Nc1nnc(C2CCCCC2)s1
Potency: inactive

O=C(Nc1nnc(-c2ccncc2)s1)Nc1cccc2ccccc12
Potency: inactive

O=C(Nc1ccc(Cl)c(Cl)c1)Nc1nnc(N2CCNCC2)s1
Potency: inactive

N#Cc1ccc(NC(=O)Nc2nnc(-c3ccncc3)s2)c(Cl)c1
Potency: inactive

O=C(Nc1cccc(C(=O)O)c1)Nc1nnc(-c2ccncc2)s1
Potency: inactive

Cc1cc(NC(=O)Nc2nnc(-c3cccnc3)s2)ccc1F
Potency: inactive

O=C(Nc1ccc(-n2cncn2)c(C(F)(F)F)c1)Nc1nnc(-c2ccncc2)s1
Potency: inactive

O=C(Nc1ccc(Cl)c(Cl)c1)Nc1nnc(NC2CCNCC2)s1
Potency: inactive

O=C(Nc1ccc(Cl)c(Cl)c1)Nc1ncc(-c2ccncc2)s1
Potency: inactive

Cc1cc(NC(=O)Nc2nnc(-c3ccncc3)s2)ccc1C#N
Potency: inactive

Cc1cnccc1-c1nnc(NC(=O)Nc2ccc(F)c(C(F)(F)F)c2)s1
Potency: inactive

COc1ccc(-c2nnc(NC(=O)Nc3ccc4ccccc4c3)s2)cc1OC
Potency: inactive

Cc1cc(NC(=O)Nc2nnc(-c3cccnc3)s2)ccc1Br
Potency: inactive
